The nature of assay [1]: qHTS assay to identify small molecule antagonists of the thyroid receptor (TR) signaling pathway - cell viability counter screen (AID 743064). Further: potency means the concentration at half of the fitted maximal effect; nearly all actives have a fitted effect of over 50% in size. An outline of the steps: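 Rat GH3 pituitary tumor cells stably expressing two TR response elements driving luciferase were plated, rested 4 h, then dosed with library compounds and T3 (1 nM final). After 23.5 h at 37 °C, CellTiter-Fluor was added for 30 min and fluorescence recorded.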
(In qHTS, concentration-response curves come from the screen itself.)

Assay [2] is described as follows: qHTS assay to identify small molecule antagonists of the thyroid receptor (TR) signaling pathway (AID 743065). Further: potency means the concentration at half of the fitted maximal effect; nearly all actives have a fitted effect of over 55% in size. An outline of the steps:
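GH3.TRE-Luc rat pituitary cells (two TREs driving luciferase) were dosed with compound, then stimulated with 1 nM T3 (final) for 23.5 h at 37 C. ONE-Glo luminescence was the read-out, with CellTiter-Fluor fluorescence as the cytotoxicity counter-screen.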

Assay [3] can be described thus: qHTS assay to identify small molecule antagonists of the estrogen receptor alpha (ER-alpha) signaling pathway - cell viability counter screen (AID 743074; calls by dose curve;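 further: HEK293 cells carrying ER-alpha-UAS-bla reporter stimulated with 17beta-estradiol; nearly all actives have a fitted effect of over 45% in size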; further: potency means the concentration at half of the fitted maximal effect).
The target in assay [4] is Estrogen receptor (Homo sapiens) (UniProt P03372). The experiment in a line: qHTS assay to identify small molecule agonists of the estrogen receptor alpha (ER-alpha) signaling pathway (AID 743075; calls by dose curve;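 further: HEK293 GripTite cells with ER-alpha and UAS-driven beta-lactamase reporter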).
Chain of Estrogen receptor (Homo sapiens) (P03372 whole entry, looked up): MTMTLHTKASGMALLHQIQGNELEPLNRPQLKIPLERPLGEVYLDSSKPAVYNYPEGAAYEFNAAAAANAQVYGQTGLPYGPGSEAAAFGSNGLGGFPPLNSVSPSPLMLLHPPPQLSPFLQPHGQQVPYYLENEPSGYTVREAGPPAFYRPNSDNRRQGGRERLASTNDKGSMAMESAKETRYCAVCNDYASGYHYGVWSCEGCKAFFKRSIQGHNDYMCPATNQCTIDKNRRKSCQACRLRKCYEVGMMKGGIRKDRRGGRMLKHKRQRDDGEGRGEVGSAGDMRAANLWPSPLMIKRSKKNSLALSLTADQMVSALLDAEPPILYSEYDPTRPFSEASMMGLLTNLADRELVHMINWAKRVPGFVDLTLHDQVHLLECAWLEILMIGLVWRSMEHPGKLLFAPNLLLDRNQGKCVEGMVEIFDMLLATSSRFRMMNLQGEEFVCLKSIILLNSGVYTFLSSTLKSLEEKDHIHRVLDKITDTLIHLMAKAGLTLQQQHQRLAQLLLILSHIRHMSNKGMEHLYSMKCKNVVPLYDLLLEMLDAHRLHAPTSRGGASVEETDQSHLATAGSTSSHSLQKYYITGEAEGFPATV
The target of assay [5] is Aromatase (Homo sapiens) (UniProt P11511). The experiment in a line: qHTS assay to identify aromatase inhibitors (AID 743083). Further: nearly all actives have a fitted effect of over 55% in size. Further: potency means the concentration at half of the fitted maximal effect.
Chain of Aromatase (Homo sapiens) (P11511 whole entry, looked up): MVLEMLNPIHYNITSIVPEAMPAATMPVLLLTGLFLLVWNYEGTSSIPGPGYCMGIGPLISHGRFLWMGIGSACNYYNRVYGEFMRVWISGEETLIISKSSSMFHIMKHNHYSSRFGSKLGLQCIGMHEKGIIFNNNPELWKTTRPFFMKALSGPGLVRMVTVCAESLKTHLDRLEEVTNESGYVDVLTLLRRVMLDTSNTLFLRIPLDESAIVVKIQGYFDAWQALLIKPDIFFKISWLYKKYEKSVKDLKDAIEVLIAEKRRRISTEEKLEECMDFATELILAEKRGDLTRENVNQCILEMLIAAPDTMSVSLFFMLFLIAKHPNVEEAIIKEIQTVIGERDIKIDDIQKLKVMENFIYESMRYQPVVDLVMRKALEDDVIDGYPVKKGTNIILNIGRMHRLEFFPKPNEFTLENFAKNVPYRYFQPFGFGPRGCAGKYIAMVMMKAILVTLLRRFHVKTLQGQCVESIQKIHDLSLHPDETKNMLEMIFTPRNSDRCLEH
A short description of assay [6]: qHTS assay to identify aromatase inhibitors - cell viability counter screen (AID 743084).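 Further: cells stimulated with testosterone during compound exposure; nearly all actives have a fitted effect of over 55% in size.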 Further: potency means the concentration at half of the fitted maximal effect.
For assay [7], the target named is Aryl hydrocarbon receptor (Homo sapiens) (UniProt P35869). The experiment in a line: qHTS assay to identify small molecule that activate the aryl hydrocarbon receptor (AhR) signaling pathway (AID 743085).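 Further: HG2L7.5c1 human HepG2 liver cells with stably integrated DRE-driven firefly reporter; series mostly up to about 70 µM; nearly all actives have a fitted effect of over 15% in size.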 An outline of the steps: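 Compounds were tested in HepG2 hepatocellular carcinoma cells harbouring a stably integrated luciferase gene under control of 20 DREs. Increased reporter signal after 24 h treatment at 37C was taken as AhR activation.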
Chain of Aryl hydrocarbon receptor (Homo sapiens) (P35869 whole entry, looked up): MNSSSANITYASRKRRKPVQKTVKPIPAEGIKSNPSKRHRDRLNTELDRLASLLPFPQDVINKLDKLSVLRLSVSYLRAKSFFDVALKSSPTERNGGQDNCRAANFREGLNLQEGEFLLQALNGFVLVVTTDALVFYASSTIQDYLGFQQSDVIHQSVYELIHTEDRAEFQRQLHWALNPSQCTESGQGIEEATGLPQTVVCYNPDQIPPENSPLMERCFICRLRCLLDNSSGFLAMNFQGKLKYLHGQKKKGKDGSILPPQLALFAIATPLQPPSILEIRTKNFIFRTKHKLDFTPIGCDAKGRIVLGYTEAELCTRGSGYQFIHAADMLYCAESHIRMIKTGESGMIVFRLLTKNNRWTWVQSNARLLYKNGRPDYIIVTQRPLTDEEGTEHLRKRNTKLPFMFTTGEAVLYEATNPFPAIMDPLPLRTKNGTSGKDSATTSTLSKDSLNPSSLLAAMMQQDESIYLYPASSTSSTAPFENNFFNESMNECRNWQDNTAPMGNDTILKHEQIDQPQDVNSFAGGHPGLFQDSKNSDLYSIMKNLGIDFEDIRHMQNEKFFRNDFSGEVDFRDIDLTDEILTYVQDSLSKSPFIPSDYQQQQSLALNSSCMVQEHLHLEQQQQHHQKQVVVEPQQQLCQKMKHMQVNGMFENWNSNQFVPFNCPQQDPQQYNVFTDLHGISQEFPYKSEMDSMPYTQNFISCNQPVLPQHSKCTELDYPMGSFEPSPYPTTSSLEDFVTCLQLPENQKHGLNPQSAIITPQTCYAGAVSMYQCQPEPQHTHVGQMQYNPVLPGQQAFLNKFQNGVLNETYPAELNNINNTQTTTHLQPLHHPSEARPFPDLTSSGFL

A short description of assay [8]: qHTS assay for small molecule agonists of the antioxidant response element (ARE) signaling pathway - cell viability counter screen (AID 743203; calls by dose curve; further: nearly all actives have a fitted effect of over 55% in size; further: potency means the concentration at half of the fitted maximal effect). An outline of the steps:
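Compounds in DMSO were pinned onto ARE-bla HepG2 cells plated 5 hrs earlier at 2,000 cells/well. Sixteen hours later at 37C/5% CO2, CellTiter-Glo was added and luminescence measured after 30 min at room temperature.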

A short description of assay [9]: qHTS assay for small molecule activators of the heat shock response signaling pathway - cell viability counter screen (AID 743209). Further: nearly all actives have a fitted effect of over 50% in size. Further: potency means the concentration at half of the fitted maximal effect. An outline of the steps:
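Counter screen for cytotoxicity in HeLa HSE-bla reporter cells. Treatment was 5 h at 37 C; viability was detected by luminescent ATP assay (CellTiter-Glo) in the same wells as the beta-lactamase read.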

Assay [10] has as its target Estrogen receptor (Homo sapiens) (UniProt P03372). The experiment in a line: qHTS assay to identify small molecule antagonists of the estrogen receptor alpha (ER-alpha) signaling pathway (AID 743069; active means well fitted curve in the direction sought with a large enough effect in the signal ratio in the repeat runs, not every such curve was filed as active; inconclusive means weak or mixed curves, or effect the other way; inactive means no such curve, though single readings can be large or run the other way; the % refers to the signal ratio; further: potency means the concentration at half of the fitted maximal effect). An outline of the steps: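 Reporter cells (ER-alpha-bla, HEK293 background) are conditioned overnight in stripped-serum medium (2% charcoal-stripped FBS). Compound and 17beta-estradiol exposure runs 18 hr at 37C, 5% CO2.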

Assay [11] in a line: qHTS assay to identify small molecule antagonists of the estrogen receptor alpha (ER-alpha) signaling pathway using the BG1 cell line (AID 743080; calls by dose curve;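 further: BG1 cells stimulated with 17beta-estradiol alongside compound; nearly all actives have a fitted effect of over 25% in size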; further: potency means the concentration at half of the fitted maximal effect). An outline of the steps:
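BG1-Luc-4E2 cells (endogenous full-length ER-alpha, stable 4×ERE-luciferase) were starved 5 days in phenol-red-free medium with 10% charcoal-stripped FBS, plated 24 h, then given compound plus 17beta-estradiol for 21.5 h at 37 C; ONE-Glo luminescence read after 30 min.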

Assay [12] can be described thus: qHTS assay to identify small molecule antagonists of the estrogen receptor alpha (ER-alpha) signaling pathway using the BG1 cell line - cell viability counter screen (AID 743081).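 Further: compound given together with 17beta-estradiol as the ER stimulus; nearly all actives have a fitted effect of over 45% in size.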 Further: potency means the concentration at half of the fitted maximal effect.
The target of assay [13] is Estrogen receptor (Homo sapiens) (UniProt P03372). The experiment in a line: qHTS assay to identify small molecule agonists of the estrogen receptor alpha (ER-alpha) signaling pathway using the BG1 cell line (AID 743079). Further: nearly all actives have a fitted effect of over 20% in size.
A short description of assay [14]: qHTS assay to identify small molecule that activate the aryl hydrocarbon receptor (AhR) signaling pathway - cell viability counter screen (AID 743086). Further: nearly all actives have a fitted effect of over 45% in size. Further: potency means the concentration at half of the fitted maximal effect. An outline of the steps: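 HepG2-AhR-luc (HG2L7.5c1) cells, 4000/well, treated 24 h at 37 C with compound; viability measured as CellTiter-Fluor fluorescence after 30 min in the same wells as the luciferase read.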

The target of assay [15] is Peroxisome proliferator-activated receptor gamma (Homo sapiens) (UniProt P37231). In words: qHTS assay to identify small molecule agonists of the peroxisome proliferator-activated receptor gamma (PPARg) signaling pathway (AID 743094; active means well fitted activation curve with a large enough effect in the signal ratio in the repeat runs, not every such curve was filed as active; inconclusive means weak or mixed curves, or effect the other way; inactive means no such curve, though single readings can be large or run the other way; the % refers to the signal ratio). An outline of the steps: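 Following 5 h plating at 37C, PPARg-bla HEK293H cells receive compound or DMSO for 17 h; fluorescence intensity is recorded after LiveBLAzer B/G loading for 1 h at room temperature.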
Chain of Peroxisome proliferator-activated receptor gamma (Homo sapiens) (P37231 whole entry, looked up): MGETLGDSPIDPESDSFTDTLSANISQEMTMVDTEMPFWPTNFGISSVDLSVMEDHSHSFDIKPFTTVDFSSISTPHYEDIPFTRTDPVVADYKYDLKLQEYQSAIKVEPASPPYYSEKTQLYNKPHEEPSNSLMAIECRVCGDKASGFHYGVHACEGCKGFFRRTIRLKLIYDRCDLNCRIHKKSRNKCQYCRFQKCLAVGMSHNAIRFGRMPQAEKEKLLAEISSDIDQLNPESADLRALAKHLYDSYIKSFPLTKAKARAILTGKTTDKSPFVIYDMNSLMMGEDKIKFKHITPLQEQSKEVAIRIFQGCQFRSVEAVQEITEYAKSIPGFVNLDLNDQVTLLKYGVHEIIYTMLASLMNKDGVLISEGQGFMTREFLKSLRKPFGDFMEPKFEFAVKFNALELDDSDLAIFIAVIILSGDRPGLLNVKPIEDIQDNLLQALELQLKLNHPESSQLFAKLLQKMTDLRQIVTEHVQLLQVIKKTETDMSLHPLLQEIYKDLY

Assay [16] has the same target. In words: qHTS assay to identify small molecule antagonists of the peroxisome proliferator-activated receptor gamma (PPARg) signaling pathway (AID 743191; calls by dose curve; further: series mostly up to about 63 µM; nearly all actives have a fitted effect of over 30% in size). An outline of the steps:
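GeneBLAzer PPARg UAS-bla HEK293H cells, 5 h post-plating, exposed to compounds 17 h at 37C. LiveBLAzer B/G FRET substrate added for 1 h at room temperature; beta-lactamase reporter read by fluorescence intensity.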

The nature of assay [17]: qHTS assay for small molecule activators of the heat shock response signaling pathway (AID 743210; active means well fitted activation curve with a large enough effect in the signal ratio in the repeat runs, with a control signal flat, not every such curve was filed as active; inconclusive means weak or mixed curves; the % refers to the signal ratio;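 further: HeLa cells with beta-lactamase reporter driven by heat shock elements; series mostly up to about 63 µM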). An outline of the steps:
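Quantitative high-throughput format using an engineered HeLa line in which heat shock response elements drive beta-lactamase; after 5 h with compound, cells received a B/G FRET substrate and fluorescence was read.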

Assay [18] can be described thus: qHTS assay to identify small molecule antagonists of the peroxisome proliferator-activated receptor gamma (PPARg) signaling pathway - cell viability counter screen (AID 743194). An outline of the steps: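 Cytotoxicity counter screen in PPARg-bla HEK293H cells, same wells as reporter assay. Compounds plus 50 nM rosiglitazone (final) for 17 h at 37 C, then viability read by CellTiter-Glo luminescence.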

Assay [19] relates to thyroid hormone receptor (rat, GH3 cells). The experiment in a line: qHTS assay to identify small molecule agonists of the thyroid receptor (TR) signaling pathway (AID 743066; calls by dose curve).

“And” between values parts separate entries of the source, which are not always exact repeats. Identical values can stand only once. The source made the active and inactive calls. Unless noted, the call rests on the fitted dose curve; in most records, active means well fitted curve in the direction sought with a large enough effect in the repeat runs; inconclusive means weak or mixed curves; inactive means no such curve, though single readings can be large; an effect the other way counts as inactive or inconclusive.

Consider `CCCCCCCCCCCCCCCCCCNC(=O)OC1CCN(C(=O)OC[C@H](COC(=O)N(Cc2cccc[n+]2CC)C(=O)c2ccccc2OC)OC)CC1`, for which the Potency was 15 µM (active) in [1]; 13.3 µM (active) in assay [2]; 23.9 µM (active) in [3]; 21.1 µM (active) in assay [5]; 29.8 µM (active) in assay [6]; 26.6 µM (active) in assay [8]. The Potency in [9] was 23.7 µM (active). Also, the Potency entry in [4] and in assay [7] was “inactive” each time.
Consider `COC(=O)C[C@](O)(CCCC(C)(C)O)C(=O)O[C@@H]1C(OC)=CC23CCCN2CCc2cc4c(cc2[C@H]13)OCO4` (some centres not stated), for which the Potency in [1] was 0.0596 µM (active); in assay [2] it was 0.0376 µM (active); in assay [10], 674 nM [inconclusive] (active) and 1.2 µM [inconclusive] (active); in assay [11], 0.168 µM (active); in [5], 29.8 nM (active) and 23.7 nM (active). Besides, the Potency result in assay [3], in [4] and in [12] was “inactive” throughout.
Take `CCCCCCCCCCCCCCCCC(C(=O)O)C(O)(CC(=O)O)C(=O)O` (configuration not stated): the Potency in assay [1] is 26.6 µM (active); in assay [2] it was 26.6 µM (active); in [3] it was 26.8 µM (active); in assay [8] it was 21.1 µM (active); in assay [9] it was 29.8 µM (active). In addition, the Potency entry in assay [13], in assay [11], in assay [12], in assay [5], in assay [6] and in assay [7] was “inactive” each time. In addition, the Potency entry in [14] and in assay [15] was “inactive” throughout.
`CO[C@H]1C[C@@H]2CC[C@@H](C)[C@@](O)(O2)C(=O)C(=O)N2CCCC[C@H]2C(=O)O[C@H]([C@H](C)C[C@@H]2CC[C@@H](O)[C@H](OC)C2)CC(=O)[C@H](C)C=C(C)[C@@H](O)[C@@H](OC)C(=O)[C@H](C)C[C@H](C)/C=C/C=CC=C1C`: the Potency was 15 µM (active) and 9.44 µM (active) in assay [1]; 15 µM (active) in assay [2]; 23.9 µM (active) in [3]; 3.8 nM (active) and 7.5 nM (active) in assay [11]; 23.7 µM (active) and 3.76 µM (active) in [12]; 2.11 µM (active) in assay [5]. In addition, the Potency in assay [6] was 23.7 µM (active) and 26.6 µM (active); in assay [14], 13.3 µM (active) and 26.6 µM (active). For the same compound, the Potency result in assay [4] and in [7] was “inactive” throughout.
Turning to `CCC(C)(C)c1ccc(CC(C)CN2C[C@@H](C)O[C@@H](C)C2)cc1` (some centres not stated), the Potency was 11.9 µM (active) in assay [1], 11.9 µM (active) in assay [2] and 29.8 µM (active) in assay [11]. The Potency entry in [4], in assay [12], in [14], in [16], in assay [8] and in [9] was “inactive” in each case. In [17], the call was inactive.
Consider `CCCCC/C=C\C=C\C(=O)OCC`, for which the Potency is 31.9 µM (active) in [1], 28.4 µM (active) in assay [2] and 56.8 µM (active) in assay [6]. Also, the Potency entry in assay [3], in assay [4], in assay [13] and in [12] was “inactive” in each case.
In the case of `CN[C@H]1CC[C@@H](c2ccc(Cl)c(Cl)c2)c2ccc(S(N)(=O)=O)cc21`, the Potency in assay [1] is 8.63 µM (active); in assay [2], 4.33 µM (active); in assay [11] it was 68.6 µM (active); in assay [5] it was 48.6 µM (active); in [14] it was 61.1 µM (active); in [18] it was 49 µM (active). In [8], the Potency was 24.3 µM (active). Besides, the Potency entry in assay [4], in assay [12], in assay [7] and in assay [9] was “inactive” throughout. The compound was classed as inactive in assay [17].
Take `CCN(CC)CCn1c(=O)c(Cc2ccc(OC)cc2)nc2ccccc21`: the Potency in [1] was 26.6 µM (active). The Potency entry in [19], in [10], in [3], in [4], in [13] and in assay [11] was “inactive” throughout. Also, the Potency result in assay [12], in [5], in assay [6], in assay [7], in [14] and in assay [15] was “inactive” in each case.

Source of the values: PubChem BioAssay (Tox21).
